This is an account of results in paper PMC7822874, “Chemoprotective antimalarials identified through quantitative high-throughput screening of Plasmodium blood and liver stage parasites” (Scientific Reports, 2021).

Each structure is given as a SMILES string. Where two headings read alike, the source gives them in different places.

The test system of this experiment is P. berghei-ANKA-GFP-LucCON liver stage parasites in HepG2-A16-CD81EGFP cells. Conditions: 48 h.

On to `COC(=O)C1=C(C)NC(C)=C(C(=O)OCCCN2CCC(c3ccccc3)(c3ccccc3)CC2)C1c1cccc([N+](=O)[O-])c1` (stereo not shown) [NCGC00163135], for which the “% viability” value (1 µM) is recorded as 0.1886 and the “% viability” value (3 µM) is 0.1117.
The like results for `COc1ccc(-c2c[n+](CC(=O)c3cccs3)c3n2CCC3)cc1` [MLS000333575] were, in that order, 1.153 and 0.8461.
